According to PubChem BioAssay (NCI):
This is part of a sample that, as a whole, favours compounds with a hit. Of some 83,000 tested, about 20% had one in any assay.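 Cells were grown in 96-well plates and exposed to the test compound at a single concentration for 48 hours; results are reported as percent growth, with values below 10 considered active.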 Values without a mark were called inactive. Calls of active or inactive are those of the source.

How the values were obtained:
Assay in all cases: NCI-60 one-dose screen, 48 h (100 = growth as untreated, 0 = no growth, -100 = all killed)
Conditions in all cases: 10 µM unless noted
EKVX NSCLC = tested on: EKVX NSCLC
SN12C renal = tested on: SN12C renal
UO-31 renal = tested on: UO-31 renal
TK-10 renal = tested on: TK-10 renal
ACHN renal = tested on: ACHN renal
CCRF-CEM leukemia = tested on: CCRF-CEM leukemia
MOLT-4 leukemia = tested on: MOLT-4 leukemia
SR leukemia = tested on: SR leukemia
RPMI-8226 leukemia = tested on: RPMI-8226 leukemia
OVCAR-8 ovarian = tested on: OVCAR-8 ovarian
OVCAR-5 ovarian = tested on: OVCAR-5 ovarian
OVCAR-4 ovarian = tested on: OVCAR-4 ovarian
SK-OV-3 ovarian = tested on: SK-OV-3 ovarian
IGROV1 ovarian = tested on: IGROV1 ovarian
HS 578T breast = tested on: HS 578T breast
NCI/ADR-RES ovarian = tested on: NCI/ADR-RES ovarian
CAKI-1 renal = tested on: CAKI-1 renal

`Cc1cccc(/C=C/C(=O)Nc2ncc(Cc3cccc(C)c3)s2)c1` showed a growth (EKVX NSCLC) of 36.8%, a growth (SN12C renal) of 38.5% and a growth (UO-31 renal) of 35.4%. For the same molecule, the growth (TK-10 renal) was 54.6%, the growth (ACHN renal) was 42.1% and the growth (CCRF-CEM leukemia) was 9.99% (active). The growth (MOLT-4 leukemia) was 22%, the growth (SR leukemia) was 6.46% (active) and the growth (RPMI-8226 leukemia) was 19.1%. It also gave a growth (OVCAR-8 ovarian) of 24.3%, a growth (OVCAR-5 ovarian) of 40.6% and a growth (OVCAR-4 ovarian) of 45.6%. It also gave a growth (SK-OV-3 ovarian) of 30%, a growth (IGROV1 ovarian) of 32.5% and a growth (HS 578T breast) of 14.2%. It also gave a growth (NCI/ADR-RES ovarian) of 18.3%.

With `C[C@@H]1C[C@H]2C(=O)O[C@@H](C)C(NC(=O)[C@H](Cc3cc(F)cc(F)c3)NC(=O)Nc3ccc(Cl)cc3F)C(=O)N3CCC[C@H]3C(=O)N3CCCC[C@H]3C(=O)N[C@@H](CO)C(=O)N2C1` (some centres undefined) the growth (EKVX NSCLC) was 30.9%, the growth (SN12C renal) was 21.5% and the growth (UO-31 renal) was 34.9%. It also gave a growth (TK-10 renal) of 54.7%, a growth (ACHN renal) of 31.9% and a growth (CAKI-1 renal) of 17.5%. For the same molecule, the growth (CCRF-CEM leukemia) was 32.7%, the growth (MOLT-4 leukemia) was 36.5% and the growth (RPMI-8226 leukemia) was 14.9%. It also gave a growth (OVCAR-8 ovarian) of 21.9%, a growth (OVCAR-5 ovarian) of 35.3% and a growth (OVCAR-4 ovarian) of 22.6%. For the same molecule, the growth (SK-OV-3 ovarian) was 22.1%, the growth (IGROV1 ovarian) was 47.9% and the growth (HS 578T breast) was 33.4%. It also gave a growth (NCI/ADR-RES ovarian) of 47.5%.

`COc1ccc(-c2nc3cc(Cl)c(Cl)cc3n2CC(=O)N=Nc2c(O)[nH]c3ccc(OC)cc23)cc1` showed a growth (EKVX NSCLC) of 62.9%, a growth (SN12C renal) of 49.7% and a growth (UO-31 renal) of 69.9%. It also gave a growth (TK-10 renal) of 97.3%, a growth (ACHN renal) of 43.5% and a growth (CAKI-1 renal) of 59.4%. The growth (CCRF-CEM leukemia) was 61.6%, the growth (MOLT-4 leukemia) was 78.7% and the growth (SR leukemia) was 60.6%. It also gave a growth (RPMI-8226 leukemia) of 55.1%, a growth (OVCAR-8 ovarian) of 74.5% and a growth (OVCAR-5 ovarian) of 49.7%. For the same molecule, the growth (OVCAR-4 ovarian) was 40.4%, the growth (SK-OV-3 ovarian) was 86.2% and the growth (IGROV1 ovarian) was 29.5%. For the same molecule, the growth (HS 578T breast) was 47.7% and the growth (NCI/ADR-RES ovarian) was 30.9%.
